About 7,900 targets were measured; listed, in parts, are those with a hit and a random draw of the rest. About 0.6% of all pairs of compound and target were hits.
Columns and labels:
Assay in all cases: log2 fold change, soluble protein after heating vs DMSO (PISA); higher = thermal stabilisation; K562 cells, 10 uM, 30 min; active = over 0.2 and 3.5 SD of the protein, either way, in both replicates (recomputed)
[1] = compound: CN1CCN(CCOc2cc(OC3CCOCC3)c3c(Nc4c(Cl)ccc5c4OCO5)ncnc3c2)CC1 [saracatinib]
Outline: (§1)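 K562 cells at 2×10^6 cells/mL were treated for 30 min with 10 μM compound, and aliquots were heated for 3 min over 48°C-58°C before pooling. Extraction used PBS with 0.5% NP-40 at 4°C, and soluble protein was the supernatant after 21,000xg for 90 min, measured by TMTpro 16plex LC-MS/MS with channel sums equalised. Thermal stability values, relative to control samples and from duplicates, are log2 fold changes.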

[2] = compound: CN1CCN(c2nc(C3=C(c4c[nH]c5ccccc45)C(=O)NC3=O)c3ccccc3n2)CC1 [sotrastaurin]
Outline: as §1

[3] = compound: CN1CC[C@H](c2c(O)cc(O)c3c(=O)cc(-c4ccccc4Cl)oc23)[C@H](O)C1 [alvocidib]
Outline: as §1

[4] = compound: CN1CCc2c(c3ccccc3n2Cc2ccc(C(=O)NO)cc2)C1 [Tubastatin A]
Outline: as §1

[5] = compound: CNC(=O)C1=CC=CC=C1NC2=NC(=NC=C2Cl)NC3=C(C=C(C=C3)N4CCOCC4)OC
Outline: as §1

[6] = compound: CNC(=O)c1ccc(Nc2ncc(C(F)(F)F)c(NCc3nccnc3N(C)S(C)(=O)=O)n2)cc1 [defactinib]
Outline: as §1

[7] = compound: CNCc1ccc(-c2[nH]c3cc(F)cc4c3c2CCNC4=O)cc1 [rucaparib]
Outline: as §1

[8] = compound: CNc1nc(-c2ccc3c(N)n[nH]c3c2)cc(N2C[C@@H](C(=O)NC3CCCCC3)CC[C@H]2C)n1
Outline: as §1

[9] = compound: COC(=O)N[C@@H](C)CNc1nccc(-c2cn(C(C)C)nc2-c2cc(Cl)cc(NS(C)(=O)=O)c2F)n1 [encorafenib]
Outline: as §1

[10] = compound: COC(=O)[C@H](CCSC)NC(=O)C1=C(C=C(C=C1)NC[C@H](CS)N)C2=CC=CC=C2
Outline: as §1

[11] = compound: COC1=CC=C(C=C1)CN2C=CC3=C2C=C(C=C3)C(=O)NO
Outline: as §1

[12] = compound: CON(C)C(=O)N1N=C(c2cc(F)ccc2F)S[C@@]1(CCCN)c1ccccc1 [filanesib]
Outline: as §1

[13] = compound: CO[C@H]1C[C@@H]2CC[C@@H](C)[C@@](O)(O2)C(=O)C(=O)N2CCCC[C@H]2C(=O)O[C@H]([C@H](C)C[C@@H]2CC[C@H](n3cnnn3)[C@H](OC)C2)CC(=O)[C@H](C)/C=C(\C)[C@@H](O)[C@@H](OC)C(=O)[C@H](C)C[C@H](C)/C=C/C=C/C=C/1C [zotarolimus]
Outline: as §1

[14] = compound: COc1cc(C(=O)O)ccc1NC(=O)[C@@H]1N[C@@H](CC(C)(C)C)[C@](C#N)(c2ccc(Cl)cc2F)[C@H]1c1cccc(Cl)c1F [idasanutlin]
Outline: as §1

[15] = compound: COc1cc(Nc2ncc3c(n2)-c2ccc(Cl)cc2C(c2c(F)cccc2OC)=NC3)ccc1C(=O)O [alisertib]
Outline: as §1

[16] = compound: COc1cc2nc(-c3cc(F)ccc3O)nc(N[C@@H]3CNC[C@H]3C(C)(C)O)c2cc1OC
Outline: as §1

[17] = compound: COc1cc2ncnc(Nc3ccc(F)c(Cl)c3)c2cc1OCCCN1CCOCC1 [gefitinib]
Outline: as §1

[18] = compound: COc1cccc2cc(-c3nc([C@H]4CC[C@H](C(=O)O)CC4)n4ncnc(N)c34)[nH]c12
Outline: as §1

[19] = compound: CS(=O)(=O)CCNCc1ccc(-c2ccc3ncnc(Nc4ccc(OCc5cccc(F)c5)c(Cl)c4)c3c2)o1 [lapatinib]
Outline: as §1

[20] = compound: CS(=O)(=O)N1CCN(Cc2cc3nc(-c4cccc5[nH]ncc45)nc(N4CCOCC4)c3s2)CC1 [pictilisib]
Outline: as §1

Measured: log2 fold change

PNPLA4 (UniProt P41247)
Chain of UniProt P41247 (P41247 whole entry, looked up): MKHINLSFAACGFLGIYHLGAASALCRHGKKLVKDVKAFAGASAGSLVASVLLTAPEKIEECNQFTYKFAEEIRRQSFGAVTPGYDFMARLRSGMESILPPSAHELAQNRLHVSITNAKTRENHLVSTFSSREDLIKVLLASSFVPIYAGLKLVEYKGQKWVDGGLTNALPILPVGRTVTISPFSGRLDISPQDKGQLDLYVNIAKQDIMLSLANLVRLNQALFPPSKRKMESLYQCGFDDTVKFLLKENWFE
inactive: [1] -0.267 | [2] -0.091 | [3] -0.02 | [4] 0.007 | [5] 0.058 | [6] -0.047 | [7] 0 | [8] 0.17 | [9] -0.343 | [10] -0.011 | [11] 0.041 | [12] -0.184 | [13] -0.142 | [14] 0.003 | [15] 0.026 | [16] -0.133 | [17] 0.015 | [18] 0.113 | [19] -0.049

PEA15 isoform 2 (UniProt Q15121)
Chain of UniProt Q15121 (Q15121 whole entry, looked up): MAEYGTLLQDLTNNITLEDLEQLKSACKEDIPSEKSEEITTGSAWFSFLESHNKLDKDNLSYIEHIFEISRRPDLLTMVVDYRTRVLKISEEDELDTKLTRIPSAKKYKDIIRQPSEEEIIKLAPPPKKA
inactive: [1] 0.05 | [2] -0.02 | [3] -0.061 | [4] -0.009 | [5] -0.147 | [6] -0.026 | [7] -0.037 | [8] 0.009 | [9] 0.035 | [10] 0.034 | [11] 0.011 | [12] -0.079 | [13] 0.05 | [14] -0.02 | [15] -0.047 | [16] -0.009 | [17] 0 | [18] -0.015 | [19] -0.003 | [20] 0.03

PNPLA8 (UniProt Q9NP80)
inactive: [1] 0.022 | [2] 0.052 | [3] 0.037 | [4] -0.009 | [5] -0.021 | [6] -0.051 | [7] 0.038 | [8] -0.016 | [9] 0.026 | [10] -0.01 | [11] -0.061 | [12] 0.006 | [13] -0.077 | [14] -0.072 | [15] -0.053 | [16] -0.125 | [17] 0.032 | [18] 0.047 | [19] -0.022 | [20] 0.118

PRKAB1 (UniProt Q9Y478)
inactive: [1] 0.077 | [2] 0 | [3] -0.041 | [4] 0.087 | [5] -0.117 | [6] -0.037 | [7] 0.011 | [8] -0.02 | [9] 0.028 | [10] -0.021 | [11] 0.024 | [12] -0.022 | [13] 0.07 | [14] -0.223 | [15] -0.105 | [16] -0.034 | [17] -0.024 | [18] 0.05 | [19] -0.049 | [20] -0.063

PUM1 isoform 3 (UniProt Q14671)
Chain of UniProt Q14671 (Q14671 whole entry, looked up): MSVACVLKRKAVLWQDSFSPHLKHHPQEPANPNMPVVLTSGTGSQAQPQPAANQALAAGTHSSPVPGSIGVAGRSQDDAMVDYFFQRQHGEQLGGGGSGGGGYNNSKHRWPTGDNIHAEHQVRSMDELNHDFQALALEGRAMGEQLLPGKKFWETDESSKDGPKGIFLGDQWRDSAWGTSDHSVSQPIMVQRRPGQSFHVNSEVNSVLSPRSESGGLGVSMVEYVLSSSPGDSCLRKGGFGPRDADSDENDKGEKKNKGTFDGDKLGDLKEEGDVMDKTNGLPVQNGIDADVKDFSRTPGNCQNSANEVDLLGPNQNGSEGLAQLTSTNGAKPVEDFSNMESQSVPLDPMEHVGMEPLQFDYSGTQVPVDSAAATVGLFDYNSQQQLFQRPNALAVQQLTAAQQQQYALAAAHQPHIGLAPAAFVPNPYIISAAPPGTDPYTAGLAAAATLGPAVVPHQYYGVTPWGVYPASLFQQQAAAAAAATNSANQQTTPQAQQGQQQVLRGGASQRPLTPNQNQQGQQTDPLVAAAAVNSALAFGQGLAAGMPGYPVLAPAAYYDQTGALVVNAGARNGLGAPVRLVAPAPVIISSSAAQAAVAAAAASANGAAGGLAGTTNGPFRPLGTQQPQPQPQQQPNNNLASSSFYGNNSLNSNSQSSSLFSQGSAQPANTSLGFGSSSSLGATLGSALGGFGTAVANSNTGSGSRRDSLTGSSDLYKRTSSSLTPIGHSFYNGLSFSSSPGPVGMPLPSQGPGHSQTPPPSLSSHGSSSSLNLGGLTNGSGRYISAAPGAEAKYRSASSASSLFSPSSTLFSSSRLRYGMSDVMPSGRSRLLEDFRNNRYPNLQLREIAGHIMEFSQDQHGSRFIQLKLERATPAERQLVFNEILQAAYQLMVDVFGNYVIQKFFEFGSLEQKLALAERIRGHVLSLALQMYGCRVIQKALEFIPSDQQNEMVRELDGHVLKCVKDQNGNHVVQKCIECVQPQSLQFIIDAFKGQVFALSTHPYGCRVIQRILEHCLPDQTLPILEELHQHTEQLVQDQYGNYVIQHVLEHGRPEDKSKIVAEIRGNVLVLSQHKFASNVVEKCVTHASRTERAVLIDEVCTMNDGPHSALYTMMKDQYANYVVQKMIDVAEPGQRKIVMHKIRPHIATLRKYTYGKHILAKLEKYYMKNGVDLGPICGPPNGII
inactive: [1] -0.01 | [2] -0.023 | [3] -0.059 | [4] 0.004 | [5] -0.019 | [6] -0.078 | [7] 0.082 | [8] -0.039 | [9] -0.01 | [10] 0.001 | [11] -0.003 | [12] 0.007 | [13] -0.023 | [14] 0.006 | [15] -0.039 | [16] -0.025 | [17] 0.025 | [18] -0.002 | [19] 0.004 | [20] -0.012

PIP4K2B (UniProt P78356)
Chain of UniProt P78356 (P78356 whole entry, looked up): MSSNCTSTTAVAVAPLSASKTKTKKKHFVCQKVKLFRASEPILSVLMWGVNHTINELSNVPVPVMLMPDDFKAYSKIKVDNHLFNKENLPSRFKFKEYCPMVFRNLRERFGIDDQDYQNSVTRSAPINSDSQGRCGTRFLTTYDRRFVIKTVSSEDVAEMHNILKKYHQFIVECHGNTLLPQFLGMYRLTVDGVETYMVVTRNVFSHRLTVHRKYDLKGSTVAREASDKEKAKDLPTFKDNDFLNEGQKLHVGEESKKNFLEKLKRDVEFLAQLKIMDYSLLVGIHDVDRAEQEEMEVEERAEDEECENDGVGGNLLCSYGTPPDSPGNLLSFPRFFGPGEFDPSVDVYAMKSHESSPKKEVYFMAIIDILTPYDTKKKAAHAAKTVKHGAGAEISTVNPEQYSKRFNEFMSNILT
active: [16] 0.379
inactive: [1] -0.021 | [2] -0.088 | [3] 0.204 | [4] 0.022 | [5] 0.179 | [6] 0.176 | [7] -0.035 | [8] -0.083 | [9] 0.049 | [10] -0.108 | [11] 0.028 | [12] -0.146 | [13] 0.025 | [14] -0.104 | [15] -0.045 | [17] 0.035 | [18] 0.207 | [19] -0.026 | [20] 0.022

PSMA3 (UniProt P25788)
inactive: [1] 0.012 | [2] 0.038 | [3] -0.043 | [4] -0.006 | [5] 0.014 | [6] 0.048 | [7] -0.001 | [8] 0.02 | [9] 0.034 | [10] 0 | [11] 0.015 | [12] 0.034 | [13] 0.044 | [14] 0.019 | [15] -0.04 | [16] -0.079 | [17] -0.025 | [18] -0.003 | [19] 0.062 | [20] -0.053

PRCP (UniProt P42785)
inactive: [1] 0.019 | [2] 0.054 | [3] 0.003 | [4] -0.01 | [5] 0.025 | [6] -0.009 | [7] 0.01 | [8] -0.035 | [9] 0.007 | [10] 0.05 | [11] 0.009 | [12] -0.038 | [13] -0.007 | [14] -0.055 | [15] -0.013 | [16] -0.074 | [17] 0.029 | [18] 0.065 | [19] -0.014 | [20] 0.019

PDPK1 (UniProt O15530)
Chain of UniProt O15530 (O15530 whole entry, looked up): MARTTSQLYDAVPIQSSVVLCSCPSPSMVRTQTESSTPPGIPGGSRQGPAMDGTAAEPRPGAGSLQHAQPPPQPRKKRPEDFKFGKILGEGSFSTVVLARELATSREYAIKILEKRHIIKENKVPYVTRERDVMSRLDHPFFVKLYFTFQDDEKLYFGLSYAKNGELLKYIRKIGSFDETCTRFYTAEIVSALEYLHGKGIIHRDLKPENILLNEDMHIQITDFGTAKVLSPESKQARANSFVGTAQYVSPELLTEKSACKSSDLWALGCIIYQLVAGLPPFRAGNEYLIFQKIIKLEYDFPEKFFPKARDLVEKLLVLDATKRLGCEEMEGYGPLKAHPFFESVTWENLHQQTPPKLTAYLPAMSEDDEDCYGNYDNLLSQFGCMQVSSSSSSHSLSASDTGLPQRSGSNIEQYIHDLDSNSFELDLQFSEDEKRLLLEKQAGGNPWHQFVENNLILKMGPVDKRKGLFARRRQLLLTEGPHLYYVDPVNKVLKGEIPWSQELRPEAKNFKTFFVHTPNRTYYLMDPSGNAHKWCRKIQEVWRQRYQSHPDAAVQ
inactive: [1] -0.008 | [2] 0.034 | [3] -0.075 | [4] 0.023 | [5] -0.064 | [6] -0.025 | [7] -0.056 | [9] 0.041 | [10] 0 | [11] -0.015 | [12] -0.097 | [13] 0.04 | [14] -0.048 | [15] -0.017 | [16] 0.011 | [17] -0.028 | [18] 0.01 | [19] -0.058 | [20] -0.179
active: [8] 0.385

PPP1R14A (UniProt Q96A00)
Chain of UniProt Q96A00 (Q96A00 whole entry, looked up): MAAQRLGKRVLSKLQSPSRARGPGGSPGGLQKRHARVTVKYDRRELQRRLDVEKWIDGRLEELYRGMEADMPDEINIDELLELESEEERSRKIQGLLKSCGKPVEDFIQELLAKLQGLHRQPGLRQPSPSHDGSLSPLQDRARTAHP
inactive: [1] -0.048 | [2] -0.027 | [3] 0.025 | [4] 0 | [5] -0.021 | [6] -0.012 | [7] -0.023 | [8] -0.015 | [9] -0.025 | [10] -0.004 | [11] 0.016 | [12] 0.031 | [13] -0.028 | [14] -0.013 | [15] -0.041 | [16] 0.039 | [17] 0.012 | [18] -0.079 | [19] -0.057 | [20] 0.017

POTEI (UniProt P0CG38)
Chain of UniProt P0CG38 (P0CG38 whole entry, looked up): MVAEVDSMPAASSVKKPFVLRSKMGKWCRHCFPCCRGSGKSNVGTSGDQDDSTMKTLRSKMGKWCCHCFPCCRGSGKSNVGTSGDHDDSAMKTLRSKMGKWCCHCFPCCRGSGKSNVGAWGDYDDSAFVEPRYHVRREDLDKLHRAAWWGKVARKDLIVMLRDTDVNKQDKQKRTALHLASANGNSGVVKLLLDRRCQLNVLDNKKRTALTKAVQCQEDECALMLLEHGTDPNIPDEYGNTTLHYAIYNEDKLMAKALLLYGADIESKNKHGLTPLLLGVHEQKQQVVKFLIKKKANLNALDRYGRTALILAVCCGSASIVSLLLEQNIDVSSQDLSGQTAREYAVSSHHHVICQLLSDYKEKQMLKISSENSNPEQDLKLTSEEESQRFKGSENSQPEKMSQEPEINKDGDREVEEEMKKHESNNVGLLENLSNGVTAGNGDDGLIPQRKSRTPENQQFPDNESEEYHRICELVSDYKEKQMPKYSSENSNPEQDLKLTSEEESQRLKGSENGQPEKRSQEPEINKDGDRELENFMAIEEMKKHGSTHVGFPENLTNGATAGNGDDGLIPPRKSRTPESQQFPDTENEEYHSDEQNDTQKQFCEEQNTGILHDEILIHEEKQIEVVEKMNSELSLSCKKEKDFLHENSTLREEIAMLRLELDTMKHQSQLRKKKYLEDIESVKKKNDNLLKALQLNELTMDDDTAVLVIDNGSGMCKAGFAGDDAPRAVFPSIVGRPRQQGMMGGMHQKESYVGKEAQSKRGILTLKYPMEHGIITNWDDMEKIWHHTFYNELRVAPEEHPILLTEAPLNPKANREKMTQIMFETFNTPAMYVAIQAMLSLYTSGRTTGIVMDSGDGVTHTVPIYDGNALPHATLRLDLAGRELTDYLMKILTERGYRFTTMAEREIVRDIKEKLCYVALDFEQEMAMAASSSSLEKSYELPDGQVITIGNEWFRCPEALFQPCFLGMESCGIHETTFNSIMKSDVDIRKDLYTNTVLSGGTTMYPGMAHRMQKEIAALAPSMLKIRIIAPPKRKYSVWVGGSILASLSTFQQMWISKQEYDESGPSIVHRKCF
inactive: [1] 0.108 | [2] 0.066 | [3] -0.038 | [4] -0.012 | [5] -0.02 | [6] -0.026 | [7] -0.049 | [8] -0.014 | [9] -0.007 | [10] -0.016 | [11] 0.033 | [12] 0.04 | [13] 0.025 | [14] -0.007 | [15] 0.037 | [16] -0.003 | [17] 0.015 | [18] 0.067 | [19] -0.006 | [20] 0.012

PRUNE1 (UniProt Q86TP1)
inactive: [1] -0.071 | [2] -0.045 | [3] -0.053 | [4] 0.017 | [5] 0.007 | [6] -0.05 | [7] 0.027 | [8] 0.033 | [9] 0.006 | [10] 0.005 | [11] -0.083 | [12] -0.047 | [13] 0.026 | [14] 0.023 | [15] 0.091 | [16] 0.059 | [17] 0.006 | [18] -0.007 | [19] -0.038 | [20] 0.072

PCK2 (UniProt Q16822)
inactive: [1] 0.021 | [2] -0.003 | [3] -0.113 | [4] -0.139 | [5] -0.006 | [6] -0.048 | [7] -0.009 | [8] 0.015 | [9] -0.007 | [10] 0.01 | [12] -0.007 | [13] 0.045 | [14] -0.044 | [15] -0.035 | [16] 0.024 | [17] -0.025 | [18] 0.027 | [19] -0.045 | [20] 0.011
active: [11] -0.339

PSMD5 (UniProt Q16401)
inactive: [1] 0.019 | [2] -0.014 | [3] -0.047 | [4] -0.037 | [5] 0.016 | [6] -0.049 | [7] -0.045 | [8] -0.028 | [9] 0.008 | [10] 0.031 | [11] 0.024 | [12] -0.046 | [13] 0.013 | [14] -0.055 | [15] -0.055 | [16] -0.017 | [17] -0.013 | [18] 0 | [19] 0.017 | [20] -0.017

POLR2M (UniProt P0CAP2)
active: [20] -0.254
inactive: [1] 0.061 | [2] 0.019 | [3] 0.123 | [4] 0.005 | [5] -0.015 | [6] 0.041 | [7] 0.05 | [8] -0.021 | [9] 0.092 | [10] 0.017 | [11] -0.025 | [12] -0.004 | [13] -0.05 | [14] -0.022 | [15] -0.015 | [16] 0.094 | [17] -0.08 | [18] 0.054 | [19] -0.044

PC (UniProt P11498)
Chain of UniProt P11498 (P11498 whole entry, looked up): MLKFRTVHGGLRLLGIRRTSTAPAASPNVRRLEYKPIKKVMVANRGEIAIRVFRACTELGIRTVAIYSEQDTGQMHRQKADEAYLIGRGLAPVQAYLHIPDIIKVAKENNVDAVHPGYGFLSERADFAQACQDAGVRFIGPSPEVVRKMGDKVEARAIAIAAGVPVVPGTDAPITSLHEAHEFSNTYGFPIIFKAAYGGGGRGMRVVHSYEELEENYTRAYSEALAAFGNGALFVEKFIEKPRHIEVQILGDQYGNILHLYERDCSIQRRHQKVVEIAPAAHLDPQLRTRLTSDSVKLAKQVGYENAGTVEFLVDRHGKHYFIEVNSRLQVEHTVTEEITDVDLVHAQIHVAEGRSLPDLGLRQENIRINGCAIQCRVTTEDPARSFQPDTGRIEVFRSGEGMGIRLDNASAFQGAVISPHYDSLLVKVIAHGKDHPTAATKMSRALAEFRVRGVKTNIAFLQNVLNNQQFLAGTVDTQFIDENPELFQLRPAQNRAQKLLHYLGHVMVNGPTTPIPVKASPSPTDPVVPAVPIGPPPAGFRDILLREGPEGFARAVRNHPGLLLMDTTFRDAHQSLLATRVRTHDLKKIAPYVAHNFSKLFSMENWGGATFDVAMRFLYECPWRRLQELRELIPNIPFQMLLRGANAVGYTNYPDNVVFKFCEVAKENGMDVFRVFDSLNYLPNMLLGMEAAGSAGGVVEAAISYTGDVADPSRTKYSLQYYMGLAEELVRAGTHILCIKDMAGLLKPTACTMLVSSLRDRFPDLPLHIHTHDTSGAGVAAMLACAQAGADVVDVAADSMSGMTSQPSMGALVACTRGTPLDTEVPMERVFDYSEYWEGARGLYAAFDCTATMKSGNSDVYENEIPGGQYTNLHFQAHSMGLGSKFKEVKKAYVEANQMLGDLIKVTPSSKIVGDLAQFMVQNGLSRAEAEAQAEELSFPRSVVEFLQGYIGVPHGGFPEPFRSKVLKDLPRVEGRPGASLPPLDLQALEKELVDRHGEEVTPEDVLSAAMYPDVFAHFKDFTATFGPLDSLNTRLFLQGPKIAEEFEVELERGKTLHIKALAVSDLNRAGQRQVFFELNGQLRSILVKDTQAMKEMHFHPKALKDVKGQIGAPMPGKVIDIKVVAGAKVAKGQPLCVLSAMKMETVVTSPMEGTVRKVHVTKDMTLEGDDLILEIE
inactive: [1] -0.088 | [2] -0.033 | [3] -0.005 | [4] 0.001 | [5] -0.023 | [6] -0.113 | [7] 0.043 | [8] 0.09 | [9] -0.044 | [10] -0.076 | [11] 0.05 | [12] 0.08 | [13] -0.04 | [15] -0.039 | [16] 0.14 | [17] 0.024 | [18] 0.014 | [19] -0.011 | [20] 0.09
active: [14] -0.372
